# Results as given in PubChem BioAssay (EPA / NIEHS).
# Calls of active or inactive are those of the source. Rule for the calls: active = hit-call score of the fitted dose curve at least 0.9, where 1 is the maximum; inactive = score below 0.9.
# What was measured:
# [1] = APR_HepG2_NuclearSize_72hr: Apredica 72-hour HepG2 Assay for Nuclear Size (AID 2282925); details: high-content imaging, actives raise or lower the signal
# In short: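 HepG2 cells dosed 72 h at 0.39–200 uM (10 concentrations, duplicate) in 0.5% v/v DMSO final. Fixed, Hoechst 33342-stained nuclei imaged; nuclear diameter measured by automated image analysis. Bidirectional fit versus DMSO.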
# [2] = ATG_CRE_CIS: Attagene CIS-FACTORIAL HepG2 Assay for human cAMP Responsive Element (CRE) binding protein 3 (AID 2282926); details: HepG2 CRE cis-reporter, Attagene multiplexed mRNA; actives raise or lower the signal
# In short: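 Transfected HepG2 were treated for 24 hours, then RNA was extracted and reporter cDNA amplified with sequence-specific primers. Labelled fragments were separated by capillary electrophoresis, and the CRE signal was fitted bidirectionally with DMSO as baseline.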
# [3] = target: CCAAT/enhancer-binding protein beta (Homo sapiens) (UniProt P17676); test: ATG_C_EBP_CIS: Attagene CIS-FACTORIAL HepG2 Assay for human CCAAT/Enhancer Binding Protein (C/EBP) beta (AID 2282927); details: HepG2 Attagene cis-factorial transcription factor reporter; actives raise or lower the signal
# In short: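 Transiently transfected HepG2 (MRTU library, endogenous TF-driven promoters); 24 h dosing; total RNA → oligo(dT) RT → PCR → 6-FAM primer extension → HpaI digest → CE; fit bidirectionally vs DMSO.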
# [4] = ATG_CMV_CIS: Attagene CIS-FACTORIAL HepG2 Assay for human CMV (Internal Marker) (AID 2282928); details: HepG2 CMV promoter reporter, transcription factor profiling; actives raise or lower the signal;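 note: endpoint acts as a background internal control marker rather than a target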
# In short: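 Endogenous transcription factor activity read in HepG2 via transfected cis-promoter reporter units. After 24 h dosing, reporter mRNA measured by RT-PCR/capillary electrophoresis; gain or loss of signal fit relative to DMSO.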
# [5] = ATG_DR4_LXR_CIS: Attagene CIS-FACTORIAL HepG2 Assay for human Liver X Receptor (LXR), DR4 submotif (AID 2282929); details: HepG2 Attagene DR4 cis-reporter, mRNA transcription; actives raise or lower the signal
# In short: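 Cells were transfected with multiple reporter transcription units, exposed to chemicals for 24 hours, then lysed for RNA. Reporter mRNA induction was measured by RT-PCR with capillary electrophoresis detection and fitted in both directions relative to DMSO.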
# [6] = target: Aryl hydrocarbon receptor (Homo sapiens) (UniProt P35869); test: ATG_Ahr_CIS: Attagene CIS-FACTORIAL HepG2 Assay for human Aryl Hydrocarbon Receptor (Ahr) (AID 2282930); details: HepG2 AhR cis-factorial reporter transcription; actives raise or lower the signal
# In short: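 Read-out: reporter mRNA quantified by RT-PCR with fluorescent primer extension and capillary electrophoresis. Human HepG2 liver cells carried transfected cis-promoter reporter units and were exposed to chemical for 24 h; gain or loss fitted relative to DMSO.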
# [7] = ATG_AP_1_CIS: Attagene CIS-FACTORIAL HepG2 Assay for human Activator Protein 1 (AP-1) (AID 2282931); details: HepG2 Attagene cis-factorial AP-1 reporter mRNA; actives raise or lower the signal
# In short: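 Endogenous transcription-factor activity in human HepG2 liver cells is read through a cis-promoter reporter transcript, sampled 24 h after dosing. Detection uses RT-PCR with capillary electrophoresis; values come from bidirectional fitting relative to DMSO.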
# [8] = ATG_AP_2_CIS: Attagene CIS-FACTORIAL HepG2 Assay for human Activator Protein 2 (AP-2) (AID 2282932); details: HepG2 AP-2 cis-reporter, Attagene transcription factor profiling; actives raise or lower the signal
# In short: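 Multiplexed mRNA reporter assay in HepG2: cis-regulated units report endogenous factor activity after 24 h treatment. Fluorescence from capillary electrophoresis of RT-PCR products gives the signal, with DMSO as baseline.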
# [9] = ATG_BRE_CIS: Attagene CIS-FACTORIAL HepG2 Assay for human Bone Morphogenetic Protein (BMP) Response Element (BRE) (AID 2282933); details: HepG2 BMP response element reporter, Attagene transcription factor profiling; actives raise or lower the signal
# In short: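 Fluorescence-labelled reporter cDNA fragments, separated by capillary electrophoresis, gave the signal for this component of a 52-readout multiplex. HepG2 cells were transfected, exposed to chemicals for 24 h, and compared with DMSO using bidirectional fitting.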
# [10] = target: Retinoic acid receptor alpha (Homo sapiens) (UniProt P10276); test: ATG_DR5_RAR_CIS: Attagene CIS-FACTORIAL HepG2 Assay for human Retinoic Acid Receptor Alpha (RARE), DR5 submotif (AID 2282934); details: HepG2 Attagene cis-factorial RARE DR5 reporter, mRNA; actives raise or lower the signal
# In short: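 Read-out: DR5-driven reporter transcript measured by RT-PCR, 6-FAM primer extension, HpaI digest and capillary electrophoresis. Human HepG2 liver cells carry transiently transfected cis-element reporter constructs; dosing lasts 24 h. Gain or loss of signal fitted against DMSO baseline.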
# [11] = target: Transcription factor E2F1 (Homo sapiens) (UniProt Q01094); test: ATG_E2F_CIS: Attagene CIS-FACTORIAL HepG2 Assay for human E2F Transcription Factor 1 (AID 2282935); details: HepG2 Attagene cis-reporter, E2F reporter RNA transcripts; actives raise or lower the signal
# In short: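 Measures reporter transcript levels via RT-PCR with capillary electrophoresis detection in HepG2 cells harboring cis-regulated reporter units; 24 h post-dose; bidirectional curve fitting with DMSO as baseline.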
# [12] = ATG_M_61_CIS: Attagene CIS-FACTORIAL HepG2 Assay for M61 Transcription Factor (Internal Marker) (AID 2282937); details: HepG2 Attagene CIS-FACTORIAL M61 internal marker reporter; actives raise or lower the signal
# In short: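 Cells were transfected with reporter units under cis-regulatory promoters, treated with chemicals for 24 h, then lysed for RNA. Reporter transcripts were quantified by RT-PCR and capillary electrophoresis, and activity was fitted bidirectionally against DMSO.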
# [13] = ATG_EGR_CIS: Attagene CIS-FACTORIAL HepG2 Assay for human Early Growth Response 1 (EGR1) (AID 2282938); details: HepG2 Attagene CIS-FACTORIAL EGR reporter mRNA; actives raise or lower the signal
# In short: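 Endogenous TF activity in HepG2 liver cells was gauged through cis-promoter reporter constructs transiently transfected. After 24 h dosing, reporter mRNA was quantified by RT-PCR and capillary electrophoresis, and curves fitted in both directions versus DMSO.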
# [14] = ATG_M_19_CIS: Attagene CIS-FACTORIAL HepG2 Assay for M19 Transcription Factor (Internal Marker) (AID 2282939); details: HepG2 Attagene CIS-FACTORIAL M19 internal marker reporter; actives raise or lower the signal
# In short: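 HepG2, MRTU transient transfection, 24 h dosing. Total RNA → RT-PCR → 6-FAM primer extension → HpaI digest → CE fluorescence. Bidirectional curve fit, DMSO negative control.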
# [15] = ATG_ERE_CIS: Attagene CIS-FACTORIAL HepG2 Assay for Estrogen Response Element (ERE) (AID 2282940); details: HepG2 ERE cis-reporter, Attagene RNA transcript; actives raise or lower the signal
# In short: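 After a 24 h chemical treatment, RNA from reporter-transfected HepG2 cells is reverse-transcribed, PCR-amplified and fluorescently labelled. Fragments separated by capillary electrophoresis give reporter signal; DMSO serves as negative control.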
# [16] = target: Hepatocyte nuclear factor 3-beta (Homo sapiens) (UniProt Q9Y261); test: ATG_FoxA2_CIS: Attagene CIS-FACTORIAL HepG2 Assay for human Forkhead box A2 (FOXA2) (AID 2282942); details: HepG2 cis-reporter transcription factor activity, 24 h; actives raise or lower the signal
# In short: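 Endogenous transcription factor activity was read in HepG2 cells carrying transiently transfected cis-promoter reporter units. After 24 h dosing, reporter mRNA was quantified by RT-PCR and capillary electrophoresis, and values fitted bidirectionally versus DMSO.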
# [17] = ATG_FoxO_CIS: Attagene CIS-FACTORIAL HepG2 Assay for human Forkhead box O (FoxO) (AID 2282943); details: HepG2 Attagene cis-reporter, FoxO element, mRNA; actives raise or lower the signal
# In short: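 Read-out: fluorescence of 6-FAM-labelled reporter cDNA fragments resolved by capillary electrophoresis. Transiently transfected HepG2 cells were dosed for 24 h; activity fitted in both directions relative to DMSO controls.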
# [18] = ATG_GATA_CIS: Attagene CIS-FACTORIAL HepG2 Assay for human GATA Binding Protein (AID 2282944); details: HepG2 GATA cis-element reporter, Attagene multiplex mRNA; actives raise or lower the signal
# In short: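 Cells: HepG2, transiently transfected with cis-regulated reporter transcription units. Exposure: 24 h. Detection: RT-PCR plus capillary electrophoresis of FAM-labeled fragments. Analysis: bidirectional, DMSO as baseline.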
# [19] = ATG_E_Box_CIS: Attagene CIS-FACTORIAL HepG2 Assay for human Enhancer Box (E-box) (AID 2282936); details: HepG2 E-box cis-reporter transcription, actives raise or lower the signal
# In short: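 First, HepG2 cells receive multiple cis-regulated reporter constructs by transient transfection. Next, chemicals are applied for 24 h. Finally, reporter mRNA is quantified via RT-PCR and capillary electrophoresis, with DMSO as baseline.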
# [20] = ATG_Ets_CIS: Attagene CIS-FACTORIAL HepG2 Assay for human Erythroblast Transformation Specific (ETS) (AID 2282941); details: HepG2 ETS cis-reporter transcription, actives raise or lower the signal
# In short: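 Steps: transfect HepG2 with multiple reporter units; treat compound 24 h; isolate RNA, DNase-treat, reverse-transcribe; PCR-amplify, label with 6-FAM, digest with HpaI; separate by capillary electrophoresis. Activity fitted both directions versus DMSO.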
# Chain of Retinoic acid receptor alpha (Homo sapiens) (P10276 whole entry, looked up): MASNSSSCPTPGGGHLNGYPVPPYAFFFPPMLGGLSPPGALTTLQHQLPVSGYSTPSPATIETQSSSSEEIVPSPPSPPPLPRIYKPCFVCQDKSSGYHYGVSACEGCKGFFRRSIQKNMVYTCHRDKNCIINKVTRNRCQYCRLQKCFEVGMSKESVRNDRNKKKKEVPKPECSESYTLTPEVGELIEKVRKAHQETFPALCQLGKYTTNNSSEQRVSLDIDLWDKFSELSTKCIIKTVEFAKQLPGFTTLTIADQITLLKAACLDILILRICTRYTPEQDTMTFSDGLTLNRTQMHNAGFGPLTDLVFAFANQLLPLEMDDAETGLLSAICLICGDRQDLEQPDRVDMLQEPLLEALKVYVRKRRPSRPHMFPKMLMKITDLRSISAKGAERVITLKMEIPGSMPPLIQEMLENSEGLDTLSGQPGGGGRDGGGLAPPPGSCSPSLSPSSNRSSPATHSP
# Chain of Transcription factor E2F1 (Homo sapiens) (Q01094 whole entry, looked up): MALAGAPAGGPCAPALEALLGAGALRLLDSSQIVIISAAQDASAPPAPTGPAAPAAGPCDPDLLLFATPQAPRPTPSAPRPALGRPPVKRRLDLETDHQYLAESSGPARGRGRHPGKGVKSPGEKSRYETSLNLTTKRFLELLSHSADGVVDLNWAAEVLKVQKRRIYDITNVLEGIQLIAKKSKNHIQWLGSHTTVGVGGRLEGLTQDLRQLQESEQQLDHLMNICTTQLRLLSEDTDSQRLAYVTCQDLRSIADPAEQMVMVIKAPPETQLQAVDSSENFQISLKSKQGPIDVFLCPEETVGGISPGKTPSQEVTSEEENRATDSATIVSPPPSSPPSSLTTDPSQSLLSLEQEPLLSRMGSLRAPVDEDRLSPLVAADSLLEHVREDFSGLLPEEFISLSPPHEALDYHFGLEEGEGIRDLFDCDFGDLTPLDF
# Chain of Aryl hydrocarbon receptor (Homo sapiens) (P35869 whole entry, looked up): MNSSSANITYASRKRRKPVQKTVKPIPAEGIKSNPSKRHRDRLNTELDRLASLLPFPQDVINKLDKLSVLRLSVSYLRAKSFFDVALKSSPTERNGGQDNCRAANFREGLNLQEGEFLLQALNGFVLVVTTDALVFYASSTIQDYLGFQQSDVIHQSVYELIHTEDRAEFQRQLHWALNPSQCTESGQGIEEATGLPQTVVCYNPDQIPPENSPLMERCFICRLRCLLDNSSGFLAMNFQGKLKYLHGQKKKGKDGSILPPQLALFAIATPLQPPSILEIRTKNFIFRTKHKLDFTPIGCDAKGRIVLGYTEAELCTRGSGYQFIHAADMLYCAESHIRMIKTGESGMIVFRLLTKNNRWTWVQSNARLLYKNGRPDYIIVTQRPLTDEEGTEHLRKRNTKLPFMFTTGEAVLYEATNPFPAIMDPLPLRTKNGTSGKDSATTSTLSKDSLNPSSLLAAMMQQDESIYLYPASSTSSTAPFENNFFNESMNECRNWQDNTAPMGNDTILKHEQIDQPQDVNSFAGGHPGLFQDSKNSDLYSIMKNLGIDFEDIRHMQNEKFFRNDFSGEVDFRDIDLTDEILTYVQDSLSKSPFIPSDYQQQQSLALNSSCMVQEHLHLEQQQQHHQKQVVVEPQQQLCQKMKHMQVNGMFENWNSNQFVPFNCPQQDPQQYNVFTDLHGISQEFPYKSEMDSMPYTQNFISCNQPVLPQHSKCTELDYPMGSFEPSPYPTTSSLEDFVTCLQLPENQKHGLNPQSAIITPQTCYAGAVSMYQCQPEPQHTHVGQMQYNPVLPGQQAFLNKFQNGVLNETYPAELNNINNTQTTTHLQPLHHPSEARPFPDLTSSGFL
# Chain of CCAAT/enhancer-binding protein beta (Homo sapiens) (P17676 whole entry, looked up): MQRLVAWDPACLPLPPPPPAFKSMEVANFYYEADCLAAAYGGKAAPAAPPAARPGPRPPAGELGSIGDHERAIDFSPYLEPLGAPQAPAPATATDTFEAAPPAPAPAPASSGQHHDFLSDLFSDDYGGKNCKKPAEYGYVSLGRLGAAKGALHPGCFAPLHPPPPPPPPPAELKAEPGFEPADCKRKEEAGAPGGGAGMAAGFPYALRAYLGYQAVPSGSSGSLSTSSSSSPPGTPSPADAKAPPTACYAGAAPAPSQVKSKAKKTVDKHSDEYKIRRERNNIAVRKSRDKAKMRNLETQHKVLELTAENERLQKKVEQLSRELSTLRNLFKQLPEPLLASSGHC
# Chain of Hepatocyte nuclear factor 3-beta (Homo sapiens) (Q9Y261 whole entry, looked up): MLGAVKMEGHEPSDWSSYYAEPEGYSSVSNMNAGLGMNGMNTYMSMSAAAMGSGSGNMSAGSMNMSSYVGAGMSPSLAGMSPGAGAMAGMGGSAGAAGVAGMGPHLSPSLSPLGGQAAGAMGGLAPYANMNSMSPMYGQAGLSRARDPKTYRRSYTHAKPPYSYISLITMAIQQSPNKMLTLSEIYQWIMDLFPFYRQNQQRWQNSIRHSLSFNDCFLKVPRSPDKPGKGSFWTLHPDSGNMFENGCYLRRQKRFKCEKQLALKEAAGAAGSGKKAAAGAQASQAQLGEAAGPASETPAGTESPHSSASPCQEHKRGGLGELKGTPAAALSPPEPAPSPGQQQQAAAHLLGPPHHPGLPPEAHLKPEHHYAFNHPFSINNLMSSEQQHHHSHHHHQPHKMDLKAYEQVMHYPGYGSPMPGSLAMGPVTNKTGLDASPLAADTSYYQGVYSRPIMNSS
smiles,measurement,setting,value
CN=C=S,outcome,[1],inactive
same,AC50,[2],13.7 µM (active)
same,AC50,[3],15.4 µM (active)
same,outcome,[4],inactive
same,outcome,[5],inactive
same,outcome,[6],inactive
same,AC50,[7],13.5 µM (active)
same,outcome,[8],inactive
same,AC50,[9],16.5 µM (active)
same,outcome,[10],inactive
same,outcome,[11],inactive
same,outcome,[12],inactive
same,outcome,[13],inactive
same,outcome,[14],inactive
same,outcome,[15],inactive
same,outcome,[16],inactive
same,outcome,[17],inactive
same,outcome,[18],inactive
CN/C(=N\[N+](=O)[O-])NCc1cnc(Cl)s1,outcome,[1],inactive
same,outcome,[2],inactive
same,outcome,[3],inactive
same,outcome,[4],inactive
same,outcome,[5],inactive
same,outcome,[6],inactive
same,outcome,[7],inactive
same,outcome,[8],inactive
same,outcome,[9],inactive
same,outcome,[10],inactive
same,outcome,[19],inactive
same,outcome,[12],inactive
same,outcome,[13],inactive
same,outcome,[14],inactive
same,outcome,[15],inactive
same,outcome,[16],inactive
same,outcome,[17],inactive
same,outcome,[18],inactive
CCSC(=O)N1CCCCCC1,outcome,[1],inactive
same,outcome,[2],inactive
same,outcome,[3],inactive
same,outcome,[4],inactive
same,outcome,[5],inactive
same,outcome,[6],inactive
same,outcome,[7],inactive
same,outcome,[8],inactive
same,outcome,[9],inactive
same,outcome,[10],inactive
same,outcome,[19],inactive
same,outcome,[12],inactive
same,outcome,[13],inactive
same,outcome,[14],inactive
same,outcome,[15],inactive
same,outcome,[16],inactive
same,outcome,[17],inactive
same,outcome,[18],inactive
O=C(O)c1c(Cl)ccc2cc(Cl)cnc12,outcome,[1],inactive
same,outcome,[2],inactive
same,outcome,[3],inactive
same,outcome,[4],inactive
same,outcome,[5],inactive
same,outcome,[6],inactive
same,outcome,[7],inactive
same,outcome,[8],inactive
same,outcome,[9],inactive
same,outcome,[10],inactive
same,outcome,[11],inactive
same,outcome,[12],inactive
same,outcome,[13],inactive
same,outcome,[14],inactive
same,outcome,[15],inactive
same,outcome,[20],inactive
same,outcome,[16],inactive
same,outcome,[17],inactive
same,outcome,[18],inactive
Cc1nc(N(C)C)nc(OC(=O)N(C)C)c1C,outcome,[1],inactive
same,outcome,[2],inactive
same,outcome,[3],inactive
same,outcome,[4],inactive
same,outcome,[5],inactive
same,outcome,[6],inactive
same,outcome,[7],inactive
same,outcome,[8],inactive
same,outcome,[9],inactive
same,outcome,[10],inactive
same,outcome,[19],inactive
same,outcome,[12],inactive
same,outcome,[13],inactive
same,outcome,[14],inactive
same,outcome,[15],inactive
same,outcome,[20],inactive
same,outcome,[16],inactive
same,outcome,[17],inactive
same,outcome,[18],inactive
Cc1ccc(N=CN(C)C=Nc2ccc(C)cc2C)c(C)c1,outcome,[1],inactive
same,outcome,[2],inactive
same,outcome,[3],inactive
same,outcome,[4],inactive
same,outcome,[5],inactive
same,outcome,[6],inactive
same,outcome,[7],inactive
same,outcome,[8],inactive
same,outcome,[9],inactive
same,outcome,[10],inactive
same,outcome,[11],inactive
same,outcome,[19],inactive
same,outcome,[12],inactive
same,outcome,[13],inactive
same,outcome,[14],inactive
same,outcome,[15],inactive
same,outcome,[20],inactive
same,outcome,[16],inactive
same,outcome,[17],inactive
same,outcome,[18],inactive
COC(=O)c1c(C(F)F)nc(C(F)(F)F)c(C2=NCCS2)c1CC(C)C,outcome,[1],inactive
same,AC50,[2],9.92 µM (active)
same,AC50,[3],0.682 µM (active)
same,outcome,[4],inactive
same,AC50,[5],26.2 µM (active)
same,AC50,[6],50 µM (active)
same,outcome,[7],inactive
same,outcome,[8],inactive
same,AC50,[9],50 µM (active)
same,outcome,[10],inactive
same,AC50,[19],9.92 µM (active)
same,outcome,[12],inactive
same,outcome,[13],inactive
same,outcome,[14],inactive
same,AC50,[15],13.8 µM (active)
same,outcome,[16],inactive
same,outcome,[17],inactive
same,AC50,[18],88.5 µM (active)
